Sm TGR inh: blocks Schistosoma mansoni thioredoxin glutathione reductase | Q962Y6 | purified TGR, DTNB reduction, TNB absorbance 405 nm | Potency, µM (highest dose often 114 µM), inactives show at the top dose activity change, negative = inhibition, actives largely listed as inhibitors | actives 3% (n = 360,000) | AID 485364; further: nearly all actives have a fitted effect of over 60% in size
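TGR 20 nM + NADPH 100 uM (dispensed conc.), cpd preinc 15 min RT; start with NADPH (500 uM addition) then DTNB (15 mM addition). Kinetic TNB absorbance, 405 nm filter. Four-parameter Hill fit across titration.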
FMDV antiviral: blocks foot and mouth disease virus. Potency, µM (doses to about 57.9 µM), for the others: at the top dose activity change, negative = inhibition, hits mostly inhibitors. actives 1.2% (n = 410,000). FMDV antiviral cell-based qHTS; calls by dose curve; tested in HEK293T cells; further: read-out not given here; nearly all actives have a fitted effect of over 45% in size
RE007 growth inh: less growth of the S. pombe RE007 Vpr strain. S. pombe RE007 Vpr strain, BacTiter-Glo ATP luminescence, 24 h. Potency, µM (top dose mostly 92.2 µM), for inactives: at the highest dose activity change, negative = less growth, actives largely listed as inhibitors. actives 0.21% (n = 360,000). AID 651644; active means well fitted falling curve with a large enough effect; inconclusive means small, poorly fitted or top-dose-only effect; inactive means no such curve, though single readings can be large or run the other way; further: nearly all actives have a fitted effect of over 50% in size
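Fission yeast strain RE007, carrying one chromosomally integrated HIV-1 vpr copy, was seeded at OD 0.01 in PMG+AL medium with 23 nL pinned compound. After 24 h at 30 °C and 99% humidity, viability was read by BacTiter-Glo luminescence.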
Lassa entry inh: Lassa virus entry inhibition; Lassa virus pseudotype entry inhibition, cell reporter; Potency, µM (doses to about 37.9 µM), for the others: at the highest dose activity change, negative = inhibition, usual class: inhibitors; actives 1.2% (n = 300,000); AID 540256; calls by dose curve; tested in HEK293 cells; further: nearly all actives have a fitted effect of over 50% in size
MARV entry inh: inhibitors of Marburg virus binding or cell entry; Potency, µM (series often up to 37.8 µM), for the others: at the highest dose activity change, negative = inhibition, hits mostly inhibitors; actives 1.8% (n = 300,000); Marburg virus pseudotyped entry inhibition, cell reporter; calls by dose curve; tested in HEK293 cells
HCV inh: inhibitors of hepatitis C virus infection; Huh7.5.1 HCVcc-Cre infection, luciferase reporter, 44 h; Potency, µM (series often up to 41.8 µM), for the others: at the top dose activity change, negative = inhibition, most hits filed as inhibitors; actives 3.4% (n = 340,000); AID 651820
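Infectious HCV cell culture screen: compound-treated cells (1,000/well, pre-plated 4 h) are infected with HCVcc-Cre at roughly 0.5 moi and grown 44 h. Infection is quantified by luciferase signal after 15 min substrate incubation at room temperature.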
Starred values were filed as active, the others as inactive; [ ] = another dose, or the depositor's remark. Shown are actives, neighbours in structure and some others; about 7.2% of the full set was active somewhere. Unless noted, the call rests on the fitted dose curve; in most records, active means well fitted curve in the direction sought with a large enough effect; inconclusive means small, poorly fitted or top-dose-only effect, or another doubt; inactive means no such curve, though single readings can be large; an effect the other way counts as inactive or inconclusive. On the % scale 0 is the no-effect control and ±100 the full control effect; potency means the concentration at half of the fitted maximal effect.

CCN(CC)Cc1c(O)ccc2c1O/C(=C\C=C\c1ccccc1)C2=O was read as Sm TGR inh inconclusive, FMDV antiviral -1%, RE007 growth inh -2% and HCV inh -7%.
Cc1ccc(OC[C@H](O)CNS(=O)(=O)c2ccccc2C(=O)O)cc1 was read as MARV entry inh 2%[46.1 µM].
Screening CCc1ccc2oc(-c3ccc(NC(C)=O)cc3)nc2c1 returned Sm TGR inh -3%, FMDV antiviral 1%, RE007 growth inh 5.6µM*, Lassa entry inh inconclusive, MARV entry inh inconclusive and HCV inh 0%.
`CC1(c2nnc(-c3ccncc3)o2)CC(c2ccc([N+](=O)[O-])cc2)=NO1` (configuration not stated) gave Sm TGR inh 35µM*, FMDV antiviral inconclusive, RE007 growth inh 11% and HCV inh inconclusive.
O=C(Nc1ccc(OC(F)(F)F)cc1)C1CCCN(C(=O)c2ccc(Cl)cc2)C1 (configuration not stated) was read as Sm TGR inh -20%, FMDV antiviral -17%, RE007 growth inh 0% and HCV inh 7.9µM*.
CCOC(=O)N1CCc2c(sc3c2c(=O)n(-c2ccc(F)cc2)c(=O)n3CC(=O)c2ccc(Cl)cc2)C1 was read as Sm TGR inh 0%, FMDV antiviral -20%, Lassa entry inh -2%[46.1 µM] and MARV entry inh -17%[46.1 µM].
Screening Cn1nnnc1Sc1ncnc2scc(-c3ccccc3C(F)(F)F)c12 returned Sm TGR inh 4µM* and FMDV antiviral inconclusive.
COc1ccc(CNC(=O)C2Cc3ccccc3CN2C(=O)c2ccco2)cc1 (configuration not stated) was read as Sm TGR inh -26%, FMDV antiviral -1%, RE007 growth inh 3%, Lassa entry inh 17%[46.1 µM], MARV entry inh inconclusive and HCV inh -1%.
For COC(=O)c1cncc(O)c1 the results were Sm TGR inh 3%, FMDV antiviral 0%, RE007 growth inh 6%, Lassa entry inh -2%, MARV entry inh -5% and HCV inh 12%.
For Cc1nc(NS(=O)(=O)c2ccccc2)sc1NC(=O)OCCN(C)C the results were Sm TGR inh 32µM*, FMDV antiviral -6%, RE007 growth inh 18%, Lassa entry inh 8%, MARV entry inh 29% and HCV inh 9%.
For CCOC(=O)/C=c1\s/c(=C(\C#N)C(N)=O)n(-c2ccccc2)c1=O the results were Sm TGR inh 10µM*, FMDV antiviral inconclusive, RE007 growth inh 25%, Lassa entry inh -5%, MARV entry inh 0%[46.1 µM] and HCV inh 12%.
Screening Cc1cc(NC(=O)c2ccc3c(c2)OCO3)ccc1NC(=O)c1ccccc1 returned Sm TGR inh -6%, FMDV antiviral 7.9e-05µM*, RE007 growth inh 9%, Lassa entry inh 8%[46.1 µM], MARV entry inh inconclusive and HCV inh inconclusive.
`CS(=O)(=O)N1CCN(c2ccc(NC(=S)NC(=O)c3ccc4c(c3)OCO4)cc2)CC1` gave Sm TGR inh inconclusive, FMDV antiviral -9%, RE007 growth inh 66%, Lassa entry inh 4%[46.1 µM], MARV entry inh 4%[46.1 µM] and HCV inh 10µM*.
Screening Cn1cccc1/C=N/n1c(-c2ccc(C(C)(C)C)cc2)n[nH]c1=S returned Sm TGR inh 6%, FMDV antiviral -20%, RE007 growth inh 13%, Lassa entry inh 10µM*, MARV entry inh inconclusive and HCV inh inconclusive.
For O=c1c2ccccc2nc(SCc2ccc(F)cc2Cl)n1CCCN1CCOCC1 the results were Sm TGR inh 6%, FMDV antiviral -13%, RE007 growth inh 9% and HCV inh 10µM*.
Screening O=C(O)CCc1ccc(-c2ccc(Cl)cc2)n1CC(=O)O returned Sm TGR inh 45µM*, RE007 growth inh -2%, Lassa entry inh -1%, MARV entry inh -5% and HCV inh 25%.
For COc1ccc(-c2noc(CCC(=O)NCCCN3CCN(c4ccccc4F)CC3)n2)cc1 the results were Sm TGR inh 7%, FMDV antiviral inconclusive, RE007 growth inh -5% and HCV inh inconclusive.
Screening Cc1cccc(NCc2ccc(O)c3ncccc23)c1C returned Sm TGR inh 0.11µM*, FMDV antiviral -18%, RE007 growth inh 5%, Lassa entry inh inconclusive, MARV entry inh inconclusive and HCV inh inconclusive.
Screening CCC(Cc1ccccc1)NC(=O)CN1C(=O)CSc2ncccc21 (configuration not stated) returned Sm TGR inh -6%, FMDV antiviral -17%, RE007 growth inh 6% and HCV inh 13µM*.
Screening O=C(COC(=O)c1ccc(S(=O)(=O)NCc2ccco2)cc1)NCc1ccccc1 returned FMDV antiviral -19%, RE007 growth inh -7%, Lassa entry inh -1%[46.1 µM], MARV entry inh -10%[46.1 µM] and HCV inh 8%.
For Cc1cccc(OCCCC(=O)N2CCCc3ccccc32)c1C the results were Sm TGR inh -10%, FMDV antiviral -10%, RE007 growth inh 1%, Lassa entry inh 5%, MARV entry inh -21% and HCV inh 10µM*.
`Cc1ccc2cc(C3C(C#N)=C(N)Oc4c3ccc3cccnc43)c(=O)[nH]c2c1` (configuration not stated) gave Sm TGR inh 11µM*, FMDV antiviral -17%, RE007 growth inh -20%, Lassa entry inh inconclusive, MARV entry inh inconclusive and HCV inh 11µM*.
`Cc1cccc(NC(=O)c2cccc(S(=O)(=O)N(C)c3ccccc3)c2)n1` gave Sm TGR inh -4%, FMDV antiviral -17%, RE007 growth inh 55%, Lassa entry inh inconclusive, MARV entry inh inconclusive and HCV inh inconclusive.
COc1ccc(C#Cc2c(-c3ccccc3)n(C)c3ccccc23)cc1 was read as FMDV antiviral 0%, RE007 growth inh 9% and HCV inh inconclusive.
Screening O=C(Nc1cccc(Br)c1)c1cc(S(=O)(=O)N2CCCCC2)c[nH]1 returned Sm TGR inh 6%, FMDV antiviral 40% and Lassa entry inh 15%[46.1 µM].
Screening COc1ccc(-c2ccc(CCC(=O)O)n2NC(=O)c2ccc(O)cc2)cc1 returned Sm TGR inh -29%, FMDV antiviral 4%, RE007 growth inh 4% and HCV inh 15%.
Screening CCOC(=O)c1ccc2c(c1)N(C)C(=O)c1ccccc1S2 returned Sm TGR inh 2%, FMDV antiviral -25%, RE007 growth inh 8% and HCV inh 6%.
For Cc1ccc(-n2nnnc2SCC(=O)Nc2cccc(NC(=O)c3ccco3)c2)cc1C the results were Sm TGR inh 5%, FMDV antiviral -2%, RE007 growth inh -6%, Lassa entry inh -18%, MARV entry inh inconclusive and HCV inh 7.9µM*.
